Compounds with a hit are over-represented: about 9.2% of the library has one in this group of screens.
OTUD3 inh – blocks human OTUD3 ubiquitin-rhodamine cleavage; Q5T2D3; purified OTUD3, Ub-rhodamine fluorescence, 2 h; inhibition, % at 25 µM; 0.7% of 47,000 active; AID 1645858
USP10 inh – human USP10 deubiquitinase inhibition; 1.1% of 47,000 active; Q14694; inhibition, % at 20 µM; purified USP10, Ub-rhodamine fluorescence, 60 min
USP17 inh – inhibitors of human USP17 deubiquitinase. A8MUK1. purified USP17, Ub-rhodamine cleavage fluorescence, 3 h. inhibition, % at 50 µM. 6.5% of 47,000 active. AID 1645855
USP7 block – blocks human USP7 ubiquitin-rhodamine cleavage; Q93009; purified USP7, Ub-rhodamine cleavage fluorescence; inhibition, % at 20 µM; 0.3% of 47,000 active; AID 1645854
Target sequence (Q93009 whole entry, looked up): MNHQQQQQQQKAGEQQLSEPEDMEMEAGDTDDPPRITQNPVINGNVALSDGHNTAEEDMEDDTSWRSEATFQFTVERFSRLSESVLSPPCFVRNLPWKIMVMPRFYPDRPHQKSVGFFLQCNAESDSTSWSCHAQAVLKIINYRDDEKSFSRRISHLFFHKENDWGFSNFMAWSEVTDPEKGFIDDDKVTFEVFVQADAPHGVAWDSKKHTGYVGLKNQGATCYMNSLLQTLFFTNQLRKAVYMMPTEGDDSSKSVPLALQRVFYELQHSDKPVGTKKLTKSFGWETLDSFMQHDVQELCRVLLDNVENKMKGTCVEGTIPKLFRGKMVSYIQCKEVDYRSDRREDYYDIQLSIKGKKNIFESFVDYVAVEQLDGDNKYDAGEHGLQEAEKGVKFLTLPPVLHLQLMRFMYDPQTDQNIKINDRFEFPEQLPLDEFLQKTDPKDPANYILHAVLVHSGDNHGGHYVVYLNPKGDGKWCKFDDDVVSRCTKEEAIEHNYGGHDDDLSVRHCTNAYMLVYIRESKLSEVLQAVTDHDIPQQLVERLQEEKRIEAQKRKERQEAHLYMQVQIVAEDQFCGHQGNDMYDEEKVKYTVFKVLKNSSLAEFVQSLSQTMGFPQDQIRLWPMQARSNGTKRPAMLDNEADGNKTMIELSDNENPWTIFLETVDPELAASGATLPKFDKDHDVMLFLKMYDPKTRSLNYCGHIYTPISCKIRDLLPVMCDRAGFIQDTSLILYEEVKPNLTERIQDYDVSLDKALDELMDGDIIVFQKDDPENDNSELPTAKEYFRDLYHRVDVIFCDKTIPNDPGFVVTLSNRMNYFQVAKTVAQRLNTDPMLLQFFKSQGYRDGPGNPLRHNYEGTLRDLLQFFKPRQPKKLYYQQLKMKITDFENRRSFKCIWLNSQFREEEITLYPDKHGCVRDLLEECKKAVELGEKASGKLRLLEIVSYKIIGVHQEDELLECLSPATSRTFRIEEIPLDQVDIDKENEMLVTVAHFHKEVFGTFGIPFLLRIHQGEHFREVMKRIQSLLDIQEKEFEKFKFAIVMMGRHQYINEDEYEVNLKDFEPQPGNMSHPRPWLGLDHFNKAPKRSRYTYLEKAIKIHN
USP8 block – inhibitors of human USP8 deubiquitinase. P40818. purified USP8, Ub-rhodamine cleavage fluorescence, 30 min. inhibition, % at 20 µM. 4.2% of 47,000 active. AID 1645853
UCHL1 block – human UCHL1 deubiquitinase inhibition; purified UCHL1, Ub-rhodamine cleavage fluorescence; 0.2% of 47,000 active; inhibition, % at 20 µM
The depositor's hits bear a star; / = no result given. No stated cut-off is given here; in the data, active means inhibition above about 30%; inactive means the rest.

SMILES	OTUD3 inh	USP10 inh	USP17 inh	USP7 block	USP8 block	UCHL1 block
COc1ccc2c(c1)c(=O)c(C(=O)c1ccc(Cl)cc1)cn2CC(=O)Nc1ccc(Cl)cc1	-21	-2	1	0	16	-4
O=C1C/C(=C\c2cccc(Cl)c2)Cc2ccccc21	27	15	26	10	34*	11
CN(C)C(=O)CNC(=O)c1ccc2onc(-c3coc(-c4ccccc4)n3)c2c1	20	-3	42*	-1	14	3
COc1ccc(NC(=O)CCc2nc3sc4c(c3c(=O)[nH]2)CCCCC4)cc1	-40	10	-48	0	32*	-6
COCCCN1CCS(=O)(=O)c2c(Cl)c(F)nc(Oc3ccccc3)c21	-7	0	41*	-142	35*	1
COc1ccc(CC(=O)N2CCc3cc(OC)c(OC)cc3C2COc2ccc([N+](=O)[O-])cc2)cc1 (configuration not stated)	10	6	2	-68	-23	4
CC(=O)N[C@@H]1CN(CC(=O)N2CCCCC2)C[C@H]1O	-7	-6	-21	-2	-15	-4
Cc1nc(N2CCCC2)ncc1-c1cc(=O)[nH]c(Nc2ccc(Cl)cc2Cl)n1	8	51*	16	14	1	3
O=C(CCn1c(=O)c2ccccc2n(Cc2cc(=O)n3ccccc3n2)c1=O)N1CCc2ccccc2C1	-17	-6	-13	-3	-17	-6
Cc1ccc2cc3c(nc2c1)OC(=O)N(Cc1ccc(C)o1)C3	4	13	11	0	50*	-4
CN(C)c1ccc(CNC(=O)c2nnc(C(=O)Nc3ccccc3)s2)cc1	-2	14	7	18	37*	0
O=C(Nc1ccccc1Br)c1cnc(-c2ccccc2)nc1-c1ccncc1	-69	-7	-17	-39	-21	-42
CCCc1cc(Sc2ccc(NC(=O)c3ccccc3)cc2)n2ncnc2n1	-1	0	-17	5	-1	-2
CC(NC(=O)c1ccccc1)c1nc2ccccc2n1CC(=O)Nc1ccc(C#N)cc1 (configuration not stated)	0	41*	7	18	78*	3
Cc1cccc(O)c1-c1nc2c(-c3nc4c(C(=O)O)cccc4o3)cccc2o1	33*	2	47*	11	-12	7
CC1CCN(S(=O)(=O)c2ccc3c4c(cccc24)C(=O)N3C)CC1	-20	-3	8	-2	-8	0
COc1ccc(-n2c(=O)c3ccc(C(=O)NCCc4ccccc4)cc3n(CC(=O)NCCC3=CCCCC3)c2=O)cc1	29	55*	41*	17	8	1
O=C(Nc1cc(F)c2nc(N3CCOCC3)ccc2c1)c1ccc(Br)o1	-5	-8	85*	-9	86*	4
Clc1ccc2nc(COc3ccccc3Cc3ccccc3)[nH]c2c1	10	9	31*	-8	63*	4
Cc1ccccc1NC(=O)Cn1cc(S(=O)(=O)Cc2ccccc2)c2ccccc21	0	7	/	20	35*	6
Cc1cc(C(=O)N2CCOC3(CC=CCN(CCc4ccccc4)C3=O)C2)n2nccc2n1 (configuration not stated)	76*	0	3	2	17	3
O=C(Nc1cccc(-c2nc3ncccc3o2)c1)c1ccc([N+](=O)[O-])cc1	-8	4	20	6	20	-2
COCCN1C[C@@]23CN(C(=O)c4cnc(C)cn4)C[C@@H](C[C@@H]2S1(=O)=O)O3	-4	-5	-18	-1	-56	-3
CCC(=O)Nc1cccnc1-c1ccc(C(=O)NCc2ccc(F)cc2)cc1	-3	1	-9	0	-9	-4
COc1ccccc1NC(=O)c1nc(-c2cn(-c3cccc(F)c3)nn2)no1	-5	42*	1	14	96*	12
SMILES	OTUD3 inh	USP10 inh	USP17 inh	USP7 block	USP8 block	UCHL1 block
COc1ccccc1N1CCN(C(=O)c2cc(-c3ccccn3)nc3ccccc23)CC1	3	-3	-10	-2	-12	2
O=C(COC(=O)c1ccc2c(c1)OCO2)Nc1ccc(N2CCCCC2)cc1	-10	4	33*	-3	-62	-4
C=C1CC[C@H]2[C@@](C)(COC(C)=O)CCC[C@]2(C)[C@H]1CC/C(C)=C/COC(C)=O	19	9	20	12	4	3
O=C(COc1ccccc1-c1nnc(-c2ccccc2)o1)NCc1ccco1	-15	25	20	16	84*	19
O=C(Nc1ccccc1F)c1nc(-c2cn(-c3ccc(F)cc3)nn2)no1	-5	25	-4	-13	90*	11
O=C(CN1CCOCC1)Nc1ccc(NC(=O)c2ccc(Cl)cc2)cc1	0	1	-1	-4	-6	69*
Cc1nc2c(C)cccn2c(=O)c1Cc1nnc(SCC(=O)Nc2ccccc2)n1C	-5	0	36*	0	0	-1
O=C(CN(Cc1ccccc1)S(=O)(=O)c1ccc(Cl)cc1)Nc1ccc(N2CCOCC2)cc1	-2	2	18	-2	37*	0
Cc1cccc(NC(=O)CCCc2nnc3c(=O)n(-c4cccc(F)c4)ccn23)c1	-4	5	-37	19	61*	11
COc1ccc(Cl)cc1C(=O)Nc1cc(C)cc(C)n1	-9	6	46*	0	11	-2
COc1cc(C2CC(=O)c3cnc(N4CCc5ccccc54)nc3C2)cc(OC)c1OC (configuration not stated)	-15	-2	-7	1	-5	0
Cc1nc(-c2ccc(C(=O)NCc3ccc(F)cc3)cc2)cs1	2	8	52*	7	25	3
O=C1NC(=O)N2Cc3ccccc3CN(S(=O)(=O)c3ccc(F)cc3)CC12 (configuration not stated)	3	0	-6	0	7	-2
O=C(/C=C/c1cnc2ccccc2c1)NCc1ccccc1	3	3	50*	4	3	-1
COc1ccccc1Nc1ncc(C(=O)NCc2ccc(F)cc2)c2ccccc12	-2	7	35*	7	71*	3
O=C(Nc1sc2c(c1-c1nc3ccccc3[nH]1)CCCC2)C1CC(=O)N(Cc2ccccc2)C1 (configuration not stated)	-16	-9	38*	6	-41	-4
O=C(COC(=O)c1ccc2c(c1)S(=O)(=O)N=C1CCCCCN12)NCCc1ccc(F)cc1	-1	-2	/	3	8	-2
CC(C)c1cc(C(=O)N2CCCC2c2ccccc2F)no1 (configuration not stated)	0	0	-4	-4	1	-1

High-throughput results as filed in PubChem BioAssay.
